This passage reports inhibition results from ChEMBL document CHEMBL4808148, “HDAC6 screening dataset using tau-based substrate in an enzymatic assay yields selective inhibitors and activators” (2021).

By inhibition is commonly meant the drop in the measured response relative to a control, in per cent.

The structures appear in SMILES notation. Out of some 5,600 compounds screened, about 390 (7%) showed an effect of 50% or more. The list comes from a sample in which strong results are over-represented; it also holds similar structures and randomly drawn compounds. Non-standard residues stand in square brackets, D forms with d. Residues, ends and D or L forms follow the SMILES beside them. *: point of attachment. dPhe(4-NHCONH2) = NC(=O)Nc1ccc(C[C@@H](N)C(=O)O)cc1; Dihydroorotyl(S) = O=C1C[C@@H](C(=O)*)NC(=O)N1; dPhe(4-Cl) = N[C@H](Cc1ccc(Cl)cc1)C(=O)O; Phe(4-NH2) = Nc1ccc(C[C@H](N)C(=O)O)cc1; d2Nal = N[C@H](Cc1ccc2ccccc2c1)C(=O)O; Lys(iPr) = CC(C)NCCCC[C@H](N)C(=O)O; d3Pal = N[C@H](Cc1cccnc1)C(=O)O

The target in the experiment is T1, Protein deacetylase HDAC6 (Homo sapiens) (UniProt Q9UBN7).
T1 sequence (whole entry): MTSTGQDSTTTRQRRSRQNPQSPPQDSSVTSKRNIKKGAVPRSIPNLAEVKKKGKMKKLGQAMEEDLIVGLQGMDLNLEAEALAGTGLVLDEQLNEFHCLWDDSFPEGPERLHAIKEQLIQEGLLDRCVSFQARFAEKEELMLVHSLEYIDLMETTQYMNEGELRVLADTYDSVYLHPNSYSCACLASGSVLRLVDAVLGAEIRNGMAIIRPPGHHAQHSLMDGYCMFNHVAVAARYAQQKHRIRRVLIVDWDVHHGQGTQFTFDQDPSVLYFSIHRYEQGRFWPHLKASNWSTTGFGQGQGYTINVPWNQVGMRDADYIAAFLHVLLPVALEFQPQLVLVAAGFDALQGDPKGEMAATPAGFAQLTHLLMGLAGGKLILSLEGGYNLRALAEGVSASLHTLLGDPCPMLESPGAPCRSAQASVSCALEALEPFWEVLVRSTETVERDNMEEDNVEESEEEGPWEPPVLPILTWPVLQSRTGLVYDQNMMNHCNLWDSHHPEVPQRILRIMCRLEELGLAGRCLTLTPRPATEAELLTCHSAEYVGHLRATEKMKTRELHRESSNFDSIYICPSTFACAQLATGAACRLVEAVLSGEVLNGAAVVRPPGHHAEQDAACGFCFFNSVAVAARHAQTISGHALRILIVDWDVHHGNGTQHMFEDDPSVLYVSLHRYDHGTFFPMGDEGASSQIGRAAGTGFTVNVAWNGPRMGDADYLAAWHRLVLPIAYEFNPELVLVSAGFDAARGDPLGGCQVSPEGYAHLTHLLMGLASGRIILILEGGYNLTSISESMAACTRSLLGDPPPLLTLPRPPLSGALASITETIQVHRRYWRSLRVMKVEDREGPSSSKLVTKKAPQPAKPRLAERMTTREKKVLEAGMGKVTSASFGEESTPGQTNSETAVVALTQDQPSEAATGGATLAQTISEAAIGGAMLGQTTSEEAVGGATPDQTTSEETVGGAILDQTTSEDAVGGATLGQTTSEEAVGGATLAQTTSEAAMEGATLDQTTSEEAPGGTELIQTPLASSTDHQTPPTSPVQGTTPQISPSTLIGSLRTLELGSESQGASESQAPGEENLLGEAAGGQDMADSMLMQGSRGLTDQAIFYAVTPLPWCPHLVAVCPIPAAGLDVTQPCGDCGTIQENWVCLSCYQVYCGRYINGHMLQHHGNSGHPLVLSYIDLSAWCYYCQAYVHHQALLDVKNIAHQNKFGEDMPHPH
The settings on record: at 10 µM.
Regarding `CNCCC=C1c2ccccc2C=Cc2ccccc21`, the inhibition is 15.7%.
For the molecule `NCCNc1ccc(NCCN)c2c1C(=O)c1ccncc1C2=O`, the inhibition was 98.7%.
Then `O=C(O)[C@H]1C[C@@H](CP(=O)(O)O)CCN1`, with 7.25%.
For `CC(C)c1onc(-c2c(Cl)cccc2Cl)c1COc1ccc(/C=C/c2cccc(C(=O)O)c2)c(Cl)c1` the value was 3.22%.
For `O=C(NC1CCC1)c1ccc(C#Cc2cccc(F)c2)nc1`, the inhibition is 53.6%.
Consider `Clc1ccc(CCCOCCCN2CCCCC2)cc1`, for which the inhibition was found to be 4.84%.
Then `OCc1ccccc1O[C@@H]1O[C@H](CO)[C@@H](O)[C@H](O)[C@H]1O`, with -9.23%.
As for `Cc1ccc(NC2=CC(=O)c3sc(C)nc3C2=O)cc1`, the inhibition amounted to 53.2%.
As for `C[C@@H]1O[C@@H](Oc2c(-c3cc(O)c(O)c(O)c3)oc3cc(O)cc(O)c3c2=O)[C@H](O)[C@H](O)[C@H]1O`, the inhibition came out at -6.79%.
Regarding `Cc1ccc(C(=O)Nc2ccc(S(=O)(=O)O)c3cc(S(=O)(=O)O)cc(S(=O)(=O)O)c23)cc1NC(=O)c1cccc(NC(=O)Nc2cccc(C(=O)Nc3cc(C(=O)Nc4ccc(S(=O)(=O)O)c5cc(S(=O)(=O)O)cc(S(=O)(=O)O)c45)ccc3C)c2)c1`, the inhibition came out at 32.3%.
As to `C[C@@H]([C@H](C)O)[C@H](N)C(=O)O`, the inhibition is -7.36%.
As to `O=c1[nH]nc2c3c(cccc13)N=C(CN1Cc3ccccc3C1)N2`, the inhibition was -8.46%.
With `O=C(Nc1ccc(Cl)cc1)Nc1cccc(-c2cccc(N3CCCC3)n2)c1`, the inhibition was 20.6%.
`Cc1cnc(Nc2ccc(OCCN3CCCC3)cc2)nc1Nc1cccc(S(=O)(=O)NC(C)(C)C)c1`: the inhibition was 25%.
`O=C(O)c1cccnc1Nc1cccc(C(F)(F)F)c1`: the inhibition came to 74.8%.
Consider `Oc1ccc(C(O)CNCCCCCCNCC(O)c2ccc(O)c(O)c2)cc1O` (stereo not given), for which the inhibition was -3.51%.
Then `CC(C)N(CCC(=O)c1ccc2ccccc2c1)Cc1ccccc1`, with 59.8%.
On to `COc1cc(CCc2cc(NC(=O)c3ccc(N4C[C@@H](C)N[C@@H](C)C4)cc3)n[nH]2)cc(OC)c1`, for which the inhibition came out at 2.96%.
As for `NC(C(=O)O)c1cc(O)cc(O)c1` (stereo not given), the inhibition was 9.39%.
With `NC(=O)Nc1cc(-c2cccc(F)c2)sc1C(=O)N[C@H]1CCCNC1`, the inhibition amounted to 8.78%.
In the case of `CC(=O)N[C@H](Cc1ccc2ccccc2c1)C(=O)N[C@H](Cc1ccc(Cl)cc1)C(=O)N[C@H](Cc1cccnc1)C(=O)N[C@@H](CO)C(=O)N[C@@H](Cc1ccc(NC(=O)[C@@H]2CC(=O)NC(=O)N2)cc1)C(=O)N[C@H](Cc1ccc(NC(N)=O)cc1)C(=O)N[C@@H](CC(C)C)C(=O)N[C@@H](CCCCNC(C)C)C(=O)N1CCC[C@H]1C(=O)N[C@H](C)C(N)=O` (Ac-[d2Nal][dPhe(4-Cl)][d3Pal]S[Phe(4-NH2)](Dihydroorotyl(S))[dPhe(4-NHCONH2)]L[Lys(iPr)]P[dA]-NH2), the inhibition is 33.2%.
Then `O=C(Nc1ccc([N+](=O)[O-])cc1Cl)c1cc(Cl)ccc1O`, with 93.1%; and `c1cn2cc(-c3ccc4cn[nH]c4c3)nc(Nc3ccc(N4CCOCC4)cc3)c2n1`, with 20.2%; and `NCCCC(N)C(=O)O` (stereo not given), with -5.26%.
Take `Nc1nc(N)c(N=O)c(OCC2CCCCC2)n1`: the inhibition was 81.8%.
For `COc1cc(N2CCC(O)CC2)ccc1Nc1cc(Nc2ccccc2S(=O)(=O)C(C)C)c2cc[nH]c2n1` the value was 12.8%; for `CCOC(=O)Nc1ccc2c(c1)N(C(=O)CCN1CCOCC1)c1ccccc1S2`, -0.7%; for `CNCC(=O)O`, 15.9%.
For `C[C@]12CC[C@H](O)CC1=CC[C@@H]1[C@@H]2CC[C@]2(C)C(c3cccnc3)=CC[C@@H]12`, the inhibition is 11.3%.
In the case of `O=C1Cc2c([nH]c3ccc(Br)cc23)-c2ncccc2N1`, the inhibition worked out at 84.9%.
With `Cc1cc(O)c(C(C)C)cc1Cl`, the inhibition was 35.2%.
In the case of `Oc1cccc(Nc2ncc(F)c(Nc3cccc(O)c3)n2)c1`, the inhibition amounted to -0.51%.
For `CC(C)c1ccc(-c2cc(=O)c3ccccc3o2)cc1` the value was 101%; for `N=C(N)NCCC[C@@H](N)C(=O)N[C@@H](CCCNC(=N)N)C(=O)N1CCC[C@H]1C(=O)N1C[C@H](O)C[C@H]1C(=O)NCC(=O)N[C@@H](Cc1cccs1)C(=O)N[C@@H](CO)C(=O)N1Cc2ccccc2C[C@@H]1C(=O)N1[C@H](C(=O)N[C@@H](CCCNC(=N)N)C(=O)O)C[C@@H]2CCCC[C@@H]21`, 31.7%; for `O=C(CN1CCN(C(=O)c2ccco2)CC1)Nc1cc(C(F)(F)F)ccc1Cl`, 18.3%.
Then `O=C(Nc1ccccc1)c1cc([N+](=O)[O-])ccc1Cl`, with -6.48%.
For `Fc1ccc(CNc2ncnc3ccc(F)cc23)cc1`, the inhibition came out at -3.85%.
For `CCCN[C@H]1CCc2nc(N)sc2C1`, the inhibition was 14.3%.
As for `CCC(C)(CN(C)C)OC(=O)c1ccccc1` (stereo not given), the inhibition is 12.2%.
Then `c1ccc(-c2n[nH]c3c2oc2ccccc23)cc1`, with 95%; and `O=C(NC1Cc2ccccc2N(C[C@@H](O)CO)C1=O)c1cc2cc(Cl)sc2[nH]1` (stereo not given in full), with -2.31%; and `N[C@H]1CCN(O)C1=O`, with -4.15%.
Then `CC(C)(C)c1ccc(C(=O)CCCN2CCC(OC(c3ccccc3)c3ccccc3)CC2)cc1`, with 25.3%; and `C#Cc1cccc(Nc2ncnc3cc(OCCOC)c(OCCOC)cc23)c1`, with 32.3%.
In the case of `Cc1cc(C)c2c(N)c(C(=O)NCc3ccc(Cl)cc3)sc2n1`, the inhibition amounted to 16.5%.
Then `CCc1c(-c2ccccc2)c(-c2ccccc2)nn1-c1ccccc1-c1cccc(OCC(=O)O)c1`, with 10.2%.
Take `COCC(O)Cn1ccnc1[N+](=O)[O-]` (stereo not given): the inhibition was 2.38%.
With `COC(=O)c1csc(C(=O)c2c[nH]c3ccccc23)n1`, the inhibition stood at 47.6%.
Regarding `CN1CCN(c2ccc3nc(-c4c(N)c5c(F)cccc5[nH]c4=O)[nH]c3c2)CC1`, the inhibition came to 86.8%.
For the molecule `O=C1Cc2cc(CCN3CCN(c4nsc5ccccc45)CC3)c(Cl)cc2N1`, the inhibition was found to be 11.8%.
Consider `CCOc1ccccc1OCC1CNCCO1` (stereo not given), for which the inhibition was found to be -0.93%.
Take `NC(C(=O)O)c1cc(O)ccc1Cl` (stereo not given): the inhibition came to 15.3%.
For `Nc1ncnc2c1ncn2[C@@H]1O[C@H](C[C@@H](N)CC[C@H](N)C(=O)O)[C@@H](O)[C@H]1O` the value was -9.09%; for `Cc1ccc(-c2csc3ncnc(SCCC(=O)O)c23)cc1`, 22.2%.
On to `c1ccc2c(Oc3nc(Nc4ccc(N5CCOCC5)cc4)c4ncn(C5CCCCC5)c4n3)cccc2c1`, for which the inhibition amounted to 2.11%.
For the molecule `Cc1cc(N)c2ccccc2[n+]1CCCCCCCCCC[n+]1c(C)cc(N)c2ccccc21`, the inhibition is -8%.
On to `N[C@H]1C[C@@H]1c1ccc(-c2cccc(O)c2)cc1`, for which the inhibition was determined as 77.4%.
`Cc1cccc(C)c1NC(=O)CC12CCCN1CCC2`: the inhibition worked out at -8.45%.
Take `N#CC(c1ccnc(OCc2ccc(CN3CCOCC3)cc2)n1)c1nc2ccccc2s1` (stereo not given): the inhibition is 73.7%.
`Nc1nc(Nc2ccc(S(N)(=O)=O)cc2)nn1C(=O)c1c(F)cccc1F`: the inhibition turned out to be 38.5%.
